Measured values from PubChem BioAssay (NCATS).
Results filed as inconclusive are left out. Active and inactive are the calls of the source. Calls follow the shape of the full dose curve.

How the values were obtained:
[1] = Primary qHTS for inhibitors of SARS-S pseudo-typed particle cell entry (AID 1479145); conditions: SARS-S pseudotyped particle cell entry, luciferase reporter; series mostly up to 57.1 µM; also: nearly all actives have a fitted effect of over 45% in size
[2] = Primary qHTS for Huh7 cytotoxicity: counterscreen for inhibitors of MERS-S pseudotyped particle cell entry (AID 1479147); conditions: cell viability read-out; series mostly up to 57.1 µM
[3] = Primary qHTS for inhibitors of MERS-S pseudo-typed particle cell entry (AID 1479149); conditions: MERS-S pseudotyped particle entry, luciferase; series mostly up to 57.1 µM; also: nearly all actives have a fitted effect of over 60% in size
[4] = Primary qHTS for Vero E6 cytotoxicity: counterscreen for inhibitors of SARS-S pseudo-typed particle cell entry (AID 1479150); conditions: cell viability; series mostly up to 57.1 µM
% is scaled to controls: 0 for no effect and ±100 for the full control effect.

O=C(O)CCc1nc(-c2ccccc2)c(-c2ccccc2)o1
inactive: Potency [1] | Potency [2] | Potency [3] | Potency [4]

CC(=O)N[C@H]1[C@H]([C@H](O)[C@H](O)CO)OC(C(=O)O)=C[C@@H]1N=C(N)N
inactive: Potency [1] | Potency [2] | Potency [3] | Potency [4]

Cc1cccc(CN2CCN(C(c3ccccc3)c3ccc(Cl)cc3)CC2)c1 (stereo not given)
inactive: Potency [1] | Potency [2] | Potency [3] | Potency [4]

CCC1Nc2cc(Cl)c(S(N)(=O)=O)cc2S(=O)(=O)N1 (stereo not given)
inactive: Potency [1] | Potency [2] | Potency [3] | Potency [4]

CCCc1cc(C(N)=S)ccn1
inactive: Potency [1] | Potency [2] | Potency [3] | Potency [4]

O=C(O)/C=C/c1ccc(Cn2ccnc2)cc1
inactive: Potency [1] | Potency [2] | Potency [3] | Potency [4]

CC1(C)[C@@H](OC(=O)CCC(=O)O)CC[C@]2(C)[C@H]3C(=O)C=C4[C@@H]5C[C@@](C)(C(=O)O)CC[C@]5(C)CC[C@@]4(C)[C@]3(C)CC[C@@H]12
inactive: Potency [1] | Potency [2] | Potency [3] | Potency [4]

CCCCC(=O)O[C@]1(C(=O)CO)CC[C@H]2[C@@H]3CCC4=CC(=O)CC[C@]4(C)[C@H]3[C@@H](O)C[C@@]21C
inactive: Potency [1] | Potency [2] | Potency [3] | Potency [4]

Nc1ccc(S(=O)(=O)Nc2nccs2)cc1
inactive: Potency [1] | Potency [2] | Potency [3] | Potency [4]

O=c1ccc2ccccc2o1
inactive: Potency [1] | Potency [2] | Potency [3] | Potency [4]

OC[C@@H](O)[C@H](O)[C@H](O)[C@@H](O)CO
inactive: Potency [1] | Potency [2] | Potency [3] | Potency [4]

CC(C(O)c1ccc(O)cc1)N1CCC(Cc2ccccc2)CC1 (stereo not given)
inactive: Potency [1] | Potency [2] | Potency [3] | Potency [4]

OC[C@H]1O[C@@H](O[C@@H]2[C@@H](CO)O[C@](O)(CO)[C@H]2O)[C@H](O)[C@@H](O)[C@H]1O
inactive: Potency [1] | Potency [2] | Potency [3] | Potency [4]

NC(N)=NCCC[C@H](N)C(=O)O
inactive: activity change, negative = inhibition [1] -24.6% [at 5.34 µM] | outcome [2] inactive [at 5.34 µM] | outcome [3] inactive [at 5.34 µM] | activity change, negative = cytotoxicity [4] 0.575% [at 5.34 µM]

CC(=O)OCC(=O)[C@@]12N=C(C)O[C@@H]1C[C@H]1[C@@H]3CCC4=CC(=O)C=C[C@]4(C)[C@H]3[C@@H](O)C[C@@]12C
inactive: Potency [1] | Potency [2] | Potency [3] | Potency [4]

CCCCCOc1ccc(C2SC(=O)NC2=O)cc1OCC (stereo not given)
inactive: Potency [1] | Potency [2] | Potency [3] | Potency [4]

COc1ccc(CN(CCN(C)C)c2ccccn2)cc1
inactive: Potency [1] | Potency [2] | Potency [3] | Potency [4]

Nc1ccc(N=Nc2ccccc2)c(N)n1
inactive: Potency [1] | Potency [2] | Potency [3] | Potency [4]

CC1(C)S[C@@H]2[C@H](N=CN3CCCCCC3)C(=O)N2[C@H]1C(=O)O
inactive: Potency [1] | Potency [2] | Potency [3] | Potency [4]

C[C@]12CC[C@@H]3c4ccc(O)cc4CC[C@H]3[C@@H]1CC[C@@H]2OC(=O)CCC1CCCC1
inactive: Potency [1] | Potency [2] | Potency [3] | Potency [4]
